Assay outcomes as filed in PubChem BioAssay.
ELG1 DNA repair – blocks ELG1-dependent DNA repair in HEK293T cells | HEK293T ELG1-luciferase reporter, luminescence, 16 h; DNA damage induced by 5-fluorouridine | 2.3% of 330,000 active | Potency, µM (doses to about 46.1 µM), inactives show at the top dose activity change, negative = inhibition, hits mostly inhibitors | AID 504467; further: on the % scale 0 is the no-effect control and ±100 the full control effect; nearly all actives have a fitted effect of over 55% in size
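Step one: seed 2,000 cells per well. Step two: pin-transfer compound or DMSO alongside 5-fluorouridine. Step three: incubate 16 hr, 37 °C, 5% CO2. Step four: add ONE-Glo, wait 30 min, read luminescence.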
ELG1 genotox – inducers of genotoxicity in HEK293T ELG1-luciferase cells. HEK293T ELG1-luciferase reporter, luminescence, 16 h. Potency, µM (top dose mostly 46 µM), without a hit: at the highest dose activity change, positive = activation, most hits filed as activators. 1.3% of 330,000 active; further: % of control where 0% means no effect; nearly all actives have a fitted effect of over 60% in size
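ELG1-luciferase HEK293T cells, 2,000/well; compound pinned in; 16 hr, 37 °C, 5% CO2; ONE-Glo, 30 min RT; luminescence on CCD imager.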
Rab9 promoter act – activators of Rab9 promoter; Huh7 Rab9 promoter-luciferase reporter, luminescence, 24 h; Potency, µM (highest dose often 9.22 µM), inactives show at the highest dose activation, negative = inhibition, most hits filed as activators; 2.8% of 320,000 active; AID 485297; further: % of control where 0% means no effect; nearly all actives have a fitted effect of over 60% in size
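Luminescence from Amplite-detected luciferase (10 minutes, ambient) reports Rab9 promoter activation. Before that, stable Rab9-luciferase Huh7 cells (1500/well, reduced-serum OP-MEM I plus 10% FBS) were exposed to compound for 24 hours at 37C.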
FLuc counter – counter-screen for miR-21 project: firefly luciferase inhibitors or activators; P08659; purified FLuc, Km substrates, luminescence inhibition; Potency, µM (doses to about 57.5 µM), for the others: at the top dose activity change, negative = inhibition, usual class: inhibitors; 6.9% of 360,000 active; AID 588342;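 further: plate controls were vehicle for no effect and reference inhibitor for full effect; nearly all actives have a fitted effect of over 55% in size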
Target sequence (P08659 whole entry, looked up): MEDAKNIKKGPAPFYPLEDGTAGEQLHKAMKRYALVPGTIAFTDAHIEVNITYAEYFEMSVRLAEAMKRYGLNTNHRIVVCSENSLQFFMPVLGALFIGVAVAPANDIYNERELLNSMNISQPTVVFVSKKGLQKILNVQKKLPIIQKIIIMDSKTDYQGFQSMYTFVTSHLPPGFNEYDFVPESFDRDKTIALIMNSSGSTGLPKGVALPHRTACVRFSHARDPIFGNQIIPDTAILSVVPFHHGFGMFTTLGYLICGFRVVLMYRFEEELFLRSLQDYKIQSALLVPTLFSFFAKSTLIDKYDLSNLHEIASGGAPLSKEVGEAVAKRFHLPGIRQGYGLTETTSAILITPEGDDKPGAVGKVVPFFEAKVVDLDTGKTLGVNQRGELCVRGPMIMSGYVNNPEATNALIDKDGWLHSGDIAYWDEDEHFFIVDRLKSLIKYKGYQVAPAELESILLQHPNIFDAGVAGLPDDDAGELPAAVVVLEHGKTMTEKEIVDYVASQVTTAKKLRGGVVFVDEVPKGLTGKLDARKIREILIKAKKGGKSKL
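Purified P. pyralis luciferase, 10 nM final, with Km-level 10 uM D-luciferin and 10 uM ATP in 50 mM Tris acetate pH 7.5, 10 mM Mg acetate, 0.01% Tween-20, 0.05% BSA; 6-point qHTS titration about 60 µM downward; luminescence read.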
SMN2 splice enh – enhancers of SMN2 splice variant expression. HEK293 SMN2-luciferase splicing reporter, luminescence, 30-36 h. Potency, µM (series often up to 46.1 µM), for inactives: at the highest dose activity change, positive = activation, usual class: activators. 2.8% of 210,000 active; further: % of control where 0% means no effect; nearly all actives have a fitted effect of over 55% in size
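HEK293 cells carry an SMN2 […]–luciferase reporter in which exon 7 inclusion puts luciferase in frame. Cells were plated 10-12 h before compound addition, then incubated 30-36 h at 37C. ONE-Glo luminescence was read; sodium butyrate at 4.5 mM final served as control.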
NPC1 prom act – NPC1 promoter activation; Huh7 NPC1 promoter luciferase reporter, 24 h; Potency, µM (highest dose often 9.22 µM), without a hit: top-dose activation, actives largely listed as activators; 2.4% of 320,000 active; AID 485313; further: % of control where 0% means no effect; nearly all actives have a fitted effect of over 60% in size
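Stable NPC1-promoter luciferase Huh7 line; cpd (DMSO) 24 h, 37 °C, 5% CO2; Amplite luciferase reagent 10 min RT; luminescence readout. qHTS format.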
Starred values were filed as active, the others as inactive; ? = inconclusive; . = not tested or not shown; [ ] = remark or other dose. An excerpt weighted towards active compounds, which were near 9.2% of everything screened. The call rests on the fitted dose curve; in most records, active means well fitted curve in the direction sought with a large enough effect; inconclusive means small, poorly fitted or top-dose-only effect, or another doubt; inactive means no such curve, though single readings can be large; an effect the other way counts as inactive or inconclusive. Potency means the concentration at half of the fitted maximal effect.

SMILES | ELG1 DNA repair | ELG1 genotox | Rab9 promoter act | FLuc counter | SMN2 splice enh | NPC1 prom act
Cc1ccc(C(=O)N[C@H](C(=O)N2CCN(c3ccccc3F)CC2)C(C)C)cc1 | -11% | -13% | -2% | 0% | . | -3%
CCOC(=O)c1c(-c2ccccc2)csc1NC(=O)c1nc(S(=O)(=O)CC)ncc1Cl | . | . | . | -20% | 1% | .
CCCCC[C@H](O)/C=C/C=C\C=C\[C@@H](O)C/C=C\CCCC(=O)O | . | . | . | . | 17% | .
Cc1c(C(=O)Nc2ccccc2[N+](=O)[O-])csc1-c1ccccc1 | ? | 4.6µM* | 2.8µM* | 1.2µM* | . | 3.2µM*
CC(C)c1ccc(/C=C/C(=O)NC2=NCCS2)cc1 | ? | ? | 0.32µM* | 1.3µM* | 1.8µM* | 0.32µM*
Cc1c(CNC2CCCCCC2)c(C(=O)O)c(C)n1Cc1c(F)cccc1Cl | . | . | . | -6% | -4% | .
C/C(=N\NC(=O)C(N)=O)c1ccc(NC(=O)c2cccs2)cc1 | ? | ? | ? | ? | ? | 27%
Cc1ccc(CNC(=O)COC(=O)c2cncc(Br)c2)cc1 | -1% | 0% | 0% | 3% | 14% | -4%
COc1ccccc1CNC(=O)COc1ccccc1C(=O)c1cnn(-c2ccccc2)c1 | ? | 7% | 17% | 9.5µM* | . | 16%
COc1ccc(C(=O)Nn2c(SCC(=O)NC3CCCC3)nc3ccccc3c2=O)cc1 | ? | ? | 0.89µM* | 9.5µM* | -41% | 3.2µM*
COc1cc(/C=C2/CCC/C(=C\c3cc(O)c(OC)c(Cl)c3)C2=O)cc(Cl)c1O | 15µM* | -14% | 4% | ? | -76% | 2%
Cc1ccc(N2NC(=O)/C(=C/c3ccc(-c4ccc(Cl)c(C(=O)O)c4)o3)C2=O)cc1 | 4% | 0% | -3% | 11µM* | 9% | 0%
S=C(N/N=C/c1ccc2ncccc2c1)Nc1ccccc1 | ? | ? | ? | 4.8µM* | ? | ?
COc1ccc(OC)c(NC(=O)c2cnn(-c3ccc(C)cc3)c2C2CCNCC2)c1 | . | . | . | -4% | . | .
COc1cccc(NC(=O)c2cccc(OC)c2OC)c1 | ? | 10µM* | ? | 21µM* | 16µM* | ?
NS(=O)(=O)c1ccc(NC(=O)/C=C/c2ccc3c(c2)OCO3)cc1 | ? | 10% | -1% | -9% | -11% | 5%
COc1cccc(OC)c1NC(=O)C1CCCN1C(=O)Nc1cccc(Cl)c1 (centres undefined) | -7% | -3% | -2% | 0% | . | -2%
CC(C)c1ccc(N2C=Nc3ccc(C(C)C)cc3C2)cc1 | -9% | ? | 11% | ? | . | 6%
Cc1ccccc1-c1nc(CN2CCC(C(=O)NC3CC3)CC2)c(C)o1 | -3% | -1% | 2% | 1% | . | 9%
CN(C)c1ccc(N/C=C/C(=O)c2ccco2)cc1 | ? | ? | 2.8µM* | 0.27µM* | . | 3.5µM*
c1ccc(Nc2nc(-c3ccncc3)nc3ccccc23)cc1 | 2.1µM* | 6% | -4% | -1% | -31% | -1%
CC1CCCN(C(=O)c2ccc3c(=O)n(C4CCCC4)c(=S)[nH]c3c2)C1 (centres undefined) | ? | -7% | -29% | -12% | -70% | -19%
Cc1cc(C)c(NC(=O)CCN2C(=O)c3ccccc3Sc3ncccc32)c(C)c1 | . | . | . | -2% | . | .
CC(C)(C)OC(=O)[C@H](Cc1ccccc1)NC(=O)c1nc[nH]c1C(=O)N1CCc2ccccc2C1 | -22% | 0% | -3% | 0% | . | -2%
NC(=O)C1CCN(c2nc(-c3ccccc3F)cs2)CC1 | ? | ? | 0.32µM* | ? | . | 0.79µM*
SMILES | ELG1 DNA repair | ELG1 genotox | Rab9 promoter act | FLuc counter | SMN2 splice enh | NPC1 prom act
COc1ccc(NS(=O)(=O)c2ccc(N/N=C(\C)c3ccncc3)c([N+](=O)[O-])c2)cc1 | 18µM* | 1% | -21% | 0% | -53% | -19%
COC(=O)Cc1ccc(OCc2ccc(Cl)nc2)cc1 | ? | ? | ? | 15µM* | . | 2.5µM*
CCOC(=O)c1c(NC(=O)CSc2ncnc3ccccc23)sc(C(C)=O)c1C | 15µM* | -6% | -23% | 1% | -38% | -13%
Cc1ccc2nc(C3CCCCC3)[nH]c2c1 | ? | ? | 2.8µM* | 9.5µM* | . | 1.8µM*
COc1ccc(/C=C/c2nc(N)nc(-c3ccccc3O)n2)cc1 | -9% | 0% | 0% | ? | -15%[1.84 µM] | -1%
Nc1c(C(=O)N/N=C/c2cccnc2)oc2nc(-c3ccco3)cc(-c3ccco3)c12 | 2.9µM* | -8% | -5% | -10% | . | -1%
CCc1ccc(OCC(=O)NNC(=O)CNC(=O)c2ccc(Br)o2)cc1 | 16% | 5% | 0% | ? | . | 0%
COc1ccc(NC(=O)c2cc(C)on2)cc1 | ? | ? | 2.8µM* | 21µM* | 11µM* | 2.8µM*
CCOC(=O)C(C(=O)OCC)c1c([N+](=O)[O-])c(=O)n2c3c(cccc13)CCC2 | -24% | -1% | -4% | 1% | . | 0%
O=C1CSC(c2cn(-c3ccccc3)nc2-c2ccccc2)N1Cc1ccco1 (centres undefined) | 18µM* | -7% | 28% | 5% | -13% | -2%
Cc1ccc(C(=O)CC2(O)C(=O)N(Cc3ccccc3)c3ccccc32)c(C)c1 (centres undefined) | . | . | . | 19µM* | -21% | .
C=CCN1CCN(C(=O)c2cc3c(s2)CCCC3)CC1 | ? | ? | 20% | -3% | . | 17%
CCCc1ccc(-c2cc(NC(=O)CSc3n[nH]c(N)n3)n(-c3ccccc3)n2)cc1 | 6% | ? | 15% | 4.3µM* | 2% | 17%
CCOC(=O)c1ccc(NC(=O)CC2C(=O)N(c3ccc(F)cc3)C(=O)N2Cc2cccnc2)cc1 (centres undefined) | . | . | . | -19% | . | .
